Experimental findings from PubChem BioAssay AID720690 (Broad Institute, 2013) are described below.

Each structure is given as a SMILES string. Entries with a potency or affinity are not part of this list. The source made the active and inactive calls.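 The calls were made as follows: active = every repeat run showing a signal drop whose fitted half-maximal concentration is at most twice the top tested concentration; inconclusive = repeat runs disagree, or flat partial drop, or poor fit; inactive = the rest.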

A short description of this test: general mammalian cell viability loss – activator set, cherry-pick, cytotoxicity control for miR-122 modulator project, dose response (AID 720690).

Regarding `Cc1ccc(S(=O)(=O)Nc2ccc3c(c2)C(=O)N(C)[C@@H]2CC[C@H](CC(=O)NCCc4ccncc4)O[C@@H]2CO3)cc1`, the result was inactive. As to `CC(C)NC(=O)Nc1ccc2c(c1)C(=O)N(C)[C@@H]1CC[C@H](CC(=O)NCC(F)(F)F)O[C@H]1CO2`, the outcome was inactive. Under `C[C@@H]1CN([C@@H](C)CO)S(=O)(=O)c2ccc(C#Cc3ccncc3)cc2O[C@@H]1CN(C)C(=O)C1CCOCC1` stands “inactive”. The value for `CCCNC(=O)Nc1ccc2c(c1)OC[C@@H](C)N(CCC)C[C@H](C)[C@H](OC)CN(C)C2=O` was “inactive”; that for `CCS(=O)(=O)Nc1ccc2c(c1)C(=O)N(C)[C@H]1CC[C@H](CC(=O)NCCCN3CCOCC3)O[C@H]1CO2` was “inactive”. Under `Cc1cccc(NC(=O)c2sc3nc(-c4ccc(F)cc4)cn3c2C)n1` stands “inactive”.

In the case of `COC(=O)C[C@H]1CC[C@@H]2[C@H](COc3ccc(NC(=O)c4cccs4)cc3C(=O)N2C)O1`, the outcome was inactive.

Consider `CN1C(=O)c2cc(NC(=O)c3cccc(F)c3)ccc2OC[C@@H]2O[C@@H](CC(=O)O)CC[C@@H]21`, for which the result was inactive.

Turning to `CC(C)c1ccc(CNC(=O)CSCC(=O)Nc2ccc3ccccc3c2)cc1`, the result was inactive. For the molecule `CCCNC(=O)N1C[C@@H]2[C@H](c3ccccc31)[C@H](CO)N2C(=O)C1CCOCC1`, the result was inactive. Consider `CNC(=O)C[C@H]1CC[C@@H]2[C@@H](COc3ccc(NC(=O)C(C)C)cc3C(=O)N2C)O1`, for which the outcome was inactive. Regarding `C[C@@H]1CN([C@@H](C)CO)S(=O)(=O)c2ccc(/C=C/c3ccccc3)cc2O[C@@H]1CN(C)C(=O)c1cccnc1`, the molecule was classed as inactive. Regarding `OC(c1cc(C(F)(F)F)nc2c(Cl)cc(Cl)cc12)C1CCCCN1` (stereo not given), the call was inactive. `CN1C(=O)c2cc(NC(=O)c3ccc4c(c3)OCO4)ccc2OC[C@H]2O[C@H](CC(=O)O)CC[C@@H]21`: the molecule was classed as inactive.

Take `CN1C(=O)c2cc(NS(=O)(=O)c3cccc(F)c3)ccc2OC[C@H]2O[C@@H](CC(=O)NCCN3CCCCC3)CC[C@H]21`: the outcome was inactive. In the case of `CCN(C[C@@H]1N[C@H](CO)[C@H]1c1ccc(-c2ccc(F)cc2)cc1)C(=O)COC`, the result was inactive.

Regarding `COCC(=O)N1[C@@H](CO)[C@@H]2c3ccccc3N(C(=O)c3cccnc3)C[C@@H]21`, the result was inactive. Take `CN(C)CCCNC(=O)C[C@H]1CC[C@H]2[C@@H](COc3ccc(NC(=O)c4ccccc4F)cc3C(=O)N2C)O1`: the molecule was classed as inactive. For `Cc1cc(C(=O)Nc2cccc(O)c2)co1`, the molecule was called inactive. On to `COc1cccc(NC(=O)Nc2ccc3c(c2)C(=O)N(C)[C@@H]2CC[C@H](CC(=O)O)O[C@H]2CO3)c1`, for which the call was inactive.

On to `c1cnc(N2CCN(Cc3c[nH]c4ccccc34)CC2)nc1`, for which the result was inactive.

For `CCOc1ccc(C(CCc2ccccc2)NC(=O)c2ccccc2F)cc1OCC` (stereo not given), the result was inactive. As to `COCC(=O)NC[C@H]1[C@@H](c2ccc(C3=CCCC3)cc2)[C@@H](CO)N1C(=O)C1CC1`, the result was inactive. As to `CC(C)NC(=O)Nc1ccc2c(c1)C(=O)N(C)[C@@H]1CC[C@@H](CC(=O)NCC(F)(F)F)O[C@@H]1CO2`, the call was inactive. For the molecule `O=C(COC(=O)Cc1ccc(S(=O)(=O)N2CCOCC2)s1)Nc1ccc2c(c1)OCO2`, the result was inactive. As for `COCC(=O)N(C)C[C@H]1Oc2cc(-c3ccccc3F)ccc2S(=O)(=O)N([C@H](C)CO)C[C@H]1C`, the molecule was classed as inactive. Turning to `O=C(Nc1ccccc1)N1C[C@@H]2[C@H](c3ccccc31)[C@H](CO)N2Cc1cocn1`, the result was inactive.

Turning to `CNC(=O)C[C@@H]1CC[C@H]2[C@H](COc3ccc(NC(=O)c4cccc(OC)c4)cc3C(=O)N2C)O1`, the call was inactive. For the molecule `CC(=O)N(C)C[C@H]1[C@@H](c2ccc(-c3ccc(F)cc3)cc2)[C@@H](CO)N1C(C)=O`, the molecule was called inactive.

As for `CC(C)C(=O)Nc1ccc2c(c1)C(=O)N(C)[C@@H]1CC[C@H](CC(=O)NCc3cccc(F)c3)O[C@H]1CO2`, the result was inactive. As to `C[C@H](CO)N1C[C@H](C)[C@H](CN(C)C(=O)NC2CCCCC2)Oc2ncc(-c3cccc(C(F)(F)F)c3)cc2C1=O`, the molecule was called inactive. Regarding `C/C=C/c1ccc([C@H]2[C@@H](CNC(=O)c3ccncc3)N(C(=O)CC)[C@H]2CO)cc1`, the molecule was called inactive. On to `C[C@@H]1CN([C@@H](C)CO)C(=O)c2cccc(NS(C)(=O)=O)c2O[C@H]1CN(C)S(=O)(=O)c1ccc(Cl)cc1`, for which the call was inactive. On to `COCCN(C[C@H]1[C@@H](c2ccccc2)[C@H](CO)N1C(=O)C1CCC1)C(C)=O`, for which the result was inactive. For `COCC(=O)Nc1ccc2c(c1)C(=O)N(C)[C@@H]1CC[C@@H](CC(=O)OC)O[C@@H]1CO2`, the call was inactive. As to `COCC(=O)N(C)C[C@H]1[C@H](c2ccccc2)[C@@H](CO)N1C(=O)NC(C)C`, the result was inactive. Consider `C[C@@H]1CN([C@@H](C)CO)C(=O)c2cccc(NC(=O)Nc3ccc4c(c3)OCO4)c2O[C@@H]1CN(C)Cc1ccc(Oc2ccccc2)cc1`, for which the call was inactive. The value for `CNC[C@@H]1Oc2cc(C#CC3CCCC3)ccc2S(=O)(=O)N([C@@H](C)CO)C[C@@H]1C` was “inactive”. As to `CCCC(=O)Nc1ccc2c(c1)C(=O)N(C)[C@@H]1CC[C@H](CC(=O)NCCOC)O[C@H]1CO2`, the outcome was inactive. Consider `Cc1noc(C)c1NC(=O)Nc1ccc2c(c1)C(=O)N(C)[C@@H]1CC[C@H](CC(=O)N[C@H]3CCN(Cc4ccccc4)C3)O[C@H]1CO2`, for which the outcome was inactive.
